Test results reported in PubChem BioAssay AID1159580 (chemical genetic matrix, 2015).
In all, about 5,500 compounds went through this assay and about 2,000 (36%) were called active. Not shown: some 18% with an inconclusive outcome. No stated cut-off is given here; in the data, active means normalized growth mostly below about 0.91 (no sharp cut-off); inconclusive means no clear call, values can overlap the other calls; inactive means mostly above about 0.92. This is one part of the list.

Assay: chemical genetic growth profiling, strain panel (AID 1159580);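 further: tested at 20 µM; growth read once vehicle control cultures reached saturation at 30 °C; 1 = growth at the plate median or of vehicle wells; lower values mean less growth of the strain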
Settings: S. cerevisiae deletion strains, growth OD
[1] = locus YAR019C, strain CDC15, active compounds read low
[2] = locus YBL105C, strain PKC1, active compounds read low
[3] = locus YBR135W, strain CKS1, active compounds read low
[4] = locus YBR136W, strain MEC1, active compounds read low
[5] = locus YDL017W, strain CDC7, active compounds read low
[6] = locus YDL101C, strain DUN1, active compounds read low
[7] = locus YDL214C, strain PRR2, active compounds read low
[8] = locus YDR052C, strain DBF4, active compounds read low
[9] = locus YDR054C, strain cdc34, active compounds read low
[10] = locus YDR226W, strain ADK1, active compounds read low
[11] = locus YDR477W, strain SNF1, active compounds read low
[12] = locus YER123W, strain YCK3, active compounds read low
[13] = locus YER133W, strain GLC7, active compounds read low
[14] = locus YFL029C, strain CAK1, active compounds read low
[15] = locus YFR003C, strain YPI1, active compounds read low
[16] = locus YFR019W, strain FAB1, active compounds read low
[17] = locus YFR028C, strain CDC14, active compounds read low
[18] = locus YGR040W, strain KSS1, active compounds read low
[19] = locus YGR052W, strain FMP48, active compounds read low
[20] = locus YGR092W, strain DBF2, active compounds read low
[21] = locus YHR030C, strain SLT2, active compounds read low
[22] = locus YHR079C, strain IRE1, active compounds read low
[23] = locus YHR082C, strain KSP1, active compounds read low
[24] = locus YHR205W, strain SCH9, active compounds read low
[25] = locus YIL147C, strain SLN1, active compounds read low
[26] = locus YJL095W, strain BCK1, active compounds read low
[27] = locus YJL157C, strain FAR1, active compounds read low
[28] = locus YJR066W, strain TOR1 (second series), active compounds read low
[29] = locus YJR066W, strain TOR1, active compounds read low
[30] = locus YKL048C, strain ELM1, active compounds read low
[31] = locus YKL067W, strain YNK1, active compounds read low
[32] = locus YKL101W, strain HSL1, active compounds read low
[33] = locus YKL193C, strain SDS22, active compounds read low
[34] = locus YKL203C, strain TOR2, active compounds read low
[35] = locus YLR113W, strain HOG1, active compounds read low
[36] = locus YLR133W, strain CKI1, active compounds read low
[37] = locus YLR403W, strain SFP1, active compounds read low
[38] = locus YML070W, strain DAK1, active compounds read low
[39] = locus YMR001C, strain CDC5, active compounds read low
[40] = locus YMR205C, strain PFK2 (second series), active compounds read low
[41] = locus YMR277W, strain FCP1, active compounds read low
[42] = locus YNL006W, strain LST8, active compounds read low
[43] = locus YNL020C, strain ARK1, active compounds read low
[44] = locus YNL183C, strain NPR1, active compounds read low
[45] = locus YNL222W, strain SSU72, active compounds read low
[46] = locus YNL307C, strain MCK1 (second series), active compounds read low
[47] = locus YOL078W, strain AVO1, active compounds read low
[48] = locus YOL136C, strain PFK27, active compounds read low
[49] = locus YOR061W, strain CKA2, active compounds read low
[50] = locus YOR119C, strain RIO1, active compounds read low
[51] = locus YOR231W, strain MKK1, active compounds read low
[52] = locus YOR329C, strain SCD5, active compounds read low
[53] = locus YPL031C, strain PHO85, active compounds read low
[54] = locus YPL153C, strain RAD53, active compounds read low
[55] = locus YPL204W, strain HRR25, active compounds read low
[56] = locus YPL209C, strain IPL1, active compounds read low
[57] = locus YPL256C, strain CLN2, active compounds read low
[58] = locus YPR025C, strain CCL1, active compounds read low
[59] = locus YPR106W, strain ISR1, active compounds read low
[60] = strain NNK1, active compounds read low
[61] = strain TSCII, active compounds read low

Measured: normalized growth

CCCN(CC1CC1)c1nc(C)nc(Nc2c(Cl)cc(Cl)cc2Cl)c1Cl
active: locus YNL197C, strain WHI3, active compounds read low 1.13 [resistant] | locus YOR083W, strain WHI5 (second series), active compounds read low 1.18 [resistant]
inactive: locus YAL013W, strain DEP1, active compounds read low 1.02 | locus YAL040C, strain CLN3, active compounds read low 1.06 | locus YCL061C, strain MRC1 (second series), active compounds read low 1 | locus YDR150W, strain NUM1, active compounds read low 1.01 | locus YDR363W, strain ESC2, active compounds read low 0.999 | locus YER002W, strain NOP16, active compounds read low 1.05 | locus YJR075W, strain HOC1, active compounds read low 1.01 | locus YMR263W, strain SAP30, active compounds read low 1.01 | locus YMR307W, strain GAS1, active compounds read low 1 | locus YNL153C, strain GIM3, active compounds read low 1.06 | locus YNL224C, strain SQS1, active compounds read low 1.05

COC(=O)/C=C1/OC(c2ccc(OC)cc2)=CC1=O
inactive: [5] 0.968 | [8] 0.981 | [10] 0.923 | [15] 0.98 | [25] 0.978 | [42] 0.989 | [52] 0.988
active: [1] 0.283 | [2] 0.594 | [3] 0.428 | [4] 0.671 | [6] 0.447 | [7] 0.105 | [9] 0.464 | [11] 0.101 | [12] 0.102 | [13] 0.0947 | [14] 0.177 | [16] 0.099 | [17] 0.433 | [18] 0.108 | [19] 0.125 | [20] 0.154 | [21] 0.14 | [22] 0.29 | [23] 0.143 | [24] 0.0277 | [26] 0.124 | [27] 0.121 | [28] 0.102 | [29] 0.15 | [30] 0.402 | [31] 0.0947 | [32] 0.156 | [33] 0.221 | [34] 0.103 | [35] 0.163 | [36] 0.129 | [37] 0.16 | [38] 0.0894 | [39] 0.273 | [40] 0.152 | [41] 0.274 | [43] 0.315 | [44] 0.115 | [45] 0.499 | [46] 0.123 | [47] 0.316 | [48] 0.102 | [49] 0.308 | [50] 0.108 | [51] 0.23 | [53] 0.103 | [54] 0.221 | [55] 0.282 | [56] 0.5 | [57] 0.154 | [58] 0.576 | [59] 0.507 | [60] 0.11 | [61] 0.265

CO/N=C1/CC(C)(C)Cc2c(-c3ccn(C(=O)Nc4cccc(Cl)c4)n3)sc(SC)c21
active: [21] 1.16 [resistant]
inactive: [1] 0.981 | [2] 0.965 | [3] 0.968 | [4] 0.969 | locus YBR160W, strain CDC28, active compounds read low 0.964 | [5] 0.967 | locus YDL028C, strain MPS1, active compounds read low 0.963 | [6] 0.975 | locus YDL108W, strain KIN28, active compounds read low 0.959 | locus YDL132W, strain cdc53, active compounds read low 0.967 | [7] 0.983 | [8] 0.973 | [9] 0.971 | [10] 0.974 | [11] 0.996 | [12] 0.993 | [13] 1 | locus YFL009W, strain cdc4, active compounds read low 0.963 | [14] 0.978 | [15] 0.96 | [16] 1 | [17] 0.969 | [18] 1 | [19] 1.02 | [20] 1 | [22] 1.13 | [23] 1.1 | [24] 0.989 | [25] 0.972 | [26] 1.02 | locus YJL128C, strain PBS2, active compounds read low 0.952 | [27] 0.996 | locus YJR016C, strain ILV3, active compounds read low 0.97 | [28] 1.06 | [29] 1.1 | [30] 0.993 | [31] 0.98 | [32] 0.988 | [33] 0.968 | [34] 1.06 | [35] 0.968 | [36] 0.98 | [37] 1.02 | [38] 0.984 | [39] 0.977 | [40] 0.978 | [41] 0.97 | [42] 0.981 | [43] 0.983 | locus YNL161W, strain CBK1, active compounds read low 0.977 | [44] 1.03 | locus YNL207W, strain RIO2, active compounds read low 0.971 | [45] 0.969 | [46] 0.992 | [47] 0.966 | [48] 0.993 | [49] 0.98 | [50] 1.05 | [51] 0.984 | [52] 0.971 | [53] 1.02 | [54] 1.04 | [55] 1.02 | [56] 0.969 | [57] 1.13 | [58] 0.963 | [59] 0.975 | locus YPR111W, strain DBF20, active compounds read low 0.962 | [60] 0.989 | [61] 0.977
